Pemphigus Ab inh = blocks pemphigus antibody binding to human desmoglein-3; binding (percent of control), % at 10 µM; 310,000 tested, 0.48% active; DSG3-coupled beads, scFv-anti-DSG3-GFP binding, flow cytometry; hits give low values;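 active means binding more than 3 SD below its plate's average and above zero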;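 further: hits lower antibody fragment binding to DSG3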
rCAG RNA binder = binds r(CAG) RNA repeats; r(CAG) RNA repeat, TO-PRO-1 dye displacement fluorescence; inhibition, % at 3 µM; 370,000 tested, 1.3% active; AID 651821;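 active means inhibition above the plate cutoff, the mean of all test compounds on that plate plus 3 SD, cut at about 35% in these data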;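 further: 0% = DMSO alone and 100% = 100 µM mitoxantrone as full dye displacement; higher means more dye released from RNA so lower well fluorescence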
bovine MsrA act = activates bovine MsrA enzyme; purified bovine MsrA, absorbance read-out; activation, % at 10.6 µM; 360,000 tested, 0.3% active; in the data active means activation above about 7.5%;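 further: 0% = vehicle and 100% = reference activator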
DAGLB inh = diacylglycerol lipase beta (human) inhibition | Q8NCG7 | HEK293T DAGLB membrane lysate, EnzChek fluorogenic substrate | inhibition, % at 5.17 µM | 340,000 tested, 0.059% active | AID 504411; in the data active means inhibition above about 34%;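 further: 0% = enzyme with vehicle and 100% = wells lacking enzyme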
Target sequence (Q8NCG7 whole entry, looked up): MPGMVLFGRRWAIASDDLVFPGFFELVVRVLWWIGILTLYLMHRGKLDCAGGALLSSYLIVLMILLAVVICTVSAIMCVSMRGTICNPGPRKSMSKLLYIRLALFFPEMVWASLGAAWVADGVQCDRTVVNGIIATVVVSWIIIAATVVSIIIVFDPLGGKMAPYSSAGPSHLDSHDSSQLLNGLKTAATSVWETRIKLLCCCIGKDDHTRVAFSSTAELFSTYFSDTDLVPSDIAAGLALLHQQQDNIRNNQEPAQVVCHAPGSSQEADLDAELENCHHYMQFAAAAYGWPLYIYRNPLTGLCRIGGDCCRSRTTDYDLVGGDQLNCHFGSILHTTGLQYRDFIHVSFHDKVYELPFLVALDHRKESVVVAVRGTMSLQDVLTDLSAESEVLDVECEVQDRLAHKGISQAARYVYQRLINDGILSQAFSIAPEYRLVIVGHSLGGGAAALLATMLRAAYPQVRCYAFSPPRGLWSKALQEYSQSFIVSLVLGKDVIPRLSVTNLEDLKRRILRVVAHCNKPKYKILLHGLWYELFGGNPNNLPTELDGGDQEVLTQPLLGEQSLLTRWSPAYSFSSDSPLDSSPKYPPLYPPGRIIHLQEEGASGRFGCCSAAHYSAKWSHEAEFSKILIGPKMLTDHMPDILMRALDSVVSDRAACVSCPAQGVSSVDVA
MsrA inhibitor = bovine MsrA inhibition; purified bovine MsrA, absorbance read-out; inhibition, % at 15.5 µM; 360,000 tested, 0.75% active; AID 651718; in the data active means inhibition above about 4.5%;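 further: 0% = vehicle wells with enzyme and 100% = reference inhibitor wells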
NadD inh = NadD (S. aureus) enzyme inhibition | purified NadD enzyme, colorimetric absorbance read-out | inhibition, % at 20 µM | 360,000 tested, 0.78% active; in the data active means inhibition above about 26%
MsrA activ conf = bovine methionine sulfoxide reductase A activation confirmed | 1,000 tested, 12% active | purified bovine MsrA, absorbance read-out | shares compounds with bovine MsrA act | activation, % at 10.6 µM; in the data active means activation above about 4%;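 further: enzyme coupled to thioredoxin and thioredoxin reductase with NADPH; 0% = vehicle wells and 100% = reference activator wells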
Numbers without * were called inactive; / = no result shown. Shown are actives, neighbours in structure and some others; about 3.2% of the full set was active somewhere.

SMILES	Pemphigus Ab inh	rCAG RNA binder	bovine MsrA act	DAGLB inh	MsrA inhibitor	NadD inh	MsrA activ conf
O=C(COc1ccc(/C=N/NC(=O)c2ccncc2)cc1)Nc1ccc([N+](=O)[O-])cc1	/	0	-6	0	0	4	/
O=C(Nc1ccccc1Cl)N1CCN(c2ccc3nnc(-c4ccccc4)n3n2)CC1	105	/	17*	-3	/	-3	-1
COc1cc(NC(=O)c2cccc3c2C(=O)N(C2CCCCC2)C3)cc(OC)c1OC	102	15	-8	1	0	-6	/
O=C(NCC1CCCO1)c1cc2n(n1)C(C(F)(F)F)CC(c1ccc(Br)cc1)N2 (stereo not drawn)	94	-11	11*	0	1	-2	-1
CS(=O)(=O)N(CC(=O)N1CCOCC1)c1cccc(F)c1	77*	-1	9.2*	1	0	-8	-1
CC1CS(=O)(=O)CCN1N=Cc1ccc([N+](=O)[O-])o1 (stereo not drawn)	104	0	10*	3	0	-3	-2
COc1ccc(C(=O)OCCCN(C)C2CN(Cc3cn(Cc4ccccc4Cl)nn3)S(=O)(=O)C2)cc1OC (stereo not drawn)	/	2	/	/	/	/	/
Cc1cc(C)c2c(n1)nn1c(N3CCN(c4ccccc4C)CC3)cc(C)nc21	104	2	7.7*	-1	1	0	-1
Cc1ccc(-c2nnc(SCC(=O)NN=Cc3c[nH]c4ccccc34)n2-c2ccccc2)cc1	/	8	/	/	/	/	/
O=C(Nc1ccc(F)cc1)C(c1ccccc1OC(F)(F)F)N1CCN(C(=O)c2ccco2)CC1 (stereo not drawn)	/	0	/	/	-1	/	/
NC(=O)c1ccc(=O)n(Cc2ccc(F)c(F)c2)c1	99	-1	8.0*	1	0	0	-1
CC(Oc1ccc2c(-c3ccccc3)cc(=O)oc2c1)C(=O)NC(Cc1c[nH]c2ccc(O)cc12)C(=O)O (stereo not drawn)	101	33	-4	4	2	4	/
Cc1noc(C)c1COc1ccccc1C(=O)NCCc1ccc(S(N)(=O)=O)cc1	110	0	7.8*	-1	0	-11	-2
COC(=O)[C@]12C[C@H](CC(=O)N3CCCC3)C(=O)N(Cc3ccc(Cl)cc3Cl)C1=C[C@H](C(C)C)O[C@@H]2C1CC1	/	0	/	/	/	/	/
CCOc1cccc(C(c2c(C)n(C)n(-c3ccccc3)c2=O)c2c(C)n(C)n(-c3ccccc3)c2=O)c1OC	93	-5	13*	-1	0	11	-1
CCCCN(CC)C(=O)c1cc2c(=O)n3cccc(C)c3nc2s1	92	2	10*	2	1	1	-2
COc1ccc(N2CCN(C3CCN(S(=O)(=O)c4ccc(F)cc4)CC3)CC2)cc1	104	0	9.5*	0	0	-6	-4
Cn1c(CO)cnc1SCC(=O)c1ccc(Br)cc1	98	2	13*	1	2	-4	-3
O=S(=O)(Nc1ccc(S(=O)(=O)N2CCCCCC2)cc1)c1cccs1	98	22	-6	-2	-1	-3	/
CCNC(=O)C1CCCN(C(=O)c2ccccc2F)CC1 (stereo not drawn)	/	1	1	/	-1	4	/
O=C(CSc1ccc(Cl)cc1)NN=C1CCCCCC1	110	0	9.0*	-3	2	-4	-2
Cc1cccc(NC(=O)c2c(C)cc(=O)oc2C)n1	103	1	14*	0	0	4	0
CSC[C@H]1CN(c2ccc(Br)cc2)C(=O)[C@@H]1CC(=O)Nc1ccc(Br)cc1	/	6	-3	-2	0	0	/
CCc1nn(CC(=O)NCCCN2CCOCC2)c(=O)c2cc3cc(F)ccc3n12	/	-2	7.9*	1	1	1	-1
Cc1ccccc1C(=O)NCCCCc1ccccc1	101	-3	8.7*	-3	0	-5	2
Cc1ccc(C(=O)c2ccc([N+](=O)[O-])cc2)cc1	84	-3	-2	-10	1	-5	/
O=C(COC(=O)c1ccc(Cl)c(S(=O)(=O)N2CCN(c3ccc(F)cc3)CC2)c1)Nc1cccc(Cl)c1	112	6	12*	-4	-1	19	1
COc1cc(NC(=O)c2cc(OC)c(OC)c(OC)c2)c(OC)cc1NC(=O)CN1CCCCC1	106	1	8.4*	-1	1	2	0
O=C(CCCN1C(=O)S/C(=C\C=C\c2ccccc2)C1=O)Nc1ccc(C(=O)O)cc1	/	28	-4	1	2	7	/

Screens (PubChem)
